# Measurements: PubChem BioAssay (NCI)
# Compounds without any hit were thinned out: in the full panel of roughly 83,000, 20% have a hit.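 In brief: 96-well plates, 48 h treatment, single concentration, percent growth endpoint.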 Unmarked numbers belong to inactive results. The source made the active and inactive calls. Rule for the calls: active = growth percent below 10; inactive = the rest.
# Test system: NCI-H23 lung
# Assay: NCI-60 one-dose screen, 48 h (100 = growth as untreated, 0 = no growth, -100 = all killed)
# Conditions: 10 µM
row,Compound,growth
1,O=C(NO)c1ccc(Cn2ccc3c(Nc4ccccc4)ncnc32)cc1,-87.2% (active)
2,N#Cc1ccc(-c2nn(-c3ccc(C(=O)O)cc3)cc2CNc2cccc(Br)c2)cc1,10.6%
3,O=C(c1ccc(Cl)cc1)C1[C@H](c2ccccc2Br)[C@@H](c2ccccc2)NC12C(=O)Nc1ccccc12 (some centres not stated),6.15% (active)
4,CC1(C)CC[C@]2(C(=O)Nc3ccccc3)CC[C@]3(C)C(=CC[C@@H]4[C@@]5(C)CC[C@H](N)C(C)(C)[C@@H]5CC[C@]43C)[C@H]2C1,68.8%
5,CC(=C(c1ccc(OCCCN(C)C)cc1)c1ccc(OCCCN(C)C)cc1)c1ccccc1,-97.9% (active)
6,Cc1ccc(/C=C/C(=O)c2ccc(S(=O)(=O)NCCNc3nc(Nc4ccc(F)cc4)nc(N(C)C)n3)cc2)cc1,36.5%
7,COc1ccc(C(=O)Nc2sc3c(c2C#N)CCC(=O)C3)cc1C(F)(F)F,-13.7% (active)
8,COc1ccc2nc(Cl)c(-c3cc(-c4ccccc4)nc(=S)[nH]3)cc2c1,72.6%
9,Cc1ccc(-c2cc(C(=O)N=Nc3c(O)[nH]c4ccccc34)c3ccccc3n2)cc1,31.8%
10,C#Cc1ccc(S(=O)(=O)Nc2cccc(-c3csc(NC(C)=O)n3)c2)cc1,65.2%
11,CC(C)C1=C[C@@]23CC[C@@H]4[C@](C)(CCC[C@]4(C)C(=O)NCc4ccccc4)[C@H]2C[C@@H]1[C@H]1C(=O)CCC(=O)[C@H]13,59%
12,COc1ccc(C(=O)NC(=S)N2CCN(c3ncnc4c3cnn4-c3ccccc3)CC2)cc1,60%
13,C[C@H]1[C@H](C)CC[C@]2(COC(=O)CCC(=O)NCC#CCN3CCNCC3)CC[C@]3(C)C(=CC[C@@H]4[C@@]5(C)CCCNC(C)(C)[C@@H]5CC[C@]43C)[C@H]12,44.1%
14,CC[C@@]1(O)C(=O)OCc2c1cc1n(c2=O)Cc2c-1nc1cc(F)c(C)c3c1c2[C@@H](N)CC3,-57.4% (active)
15,Cc1cccc2cc(-c3cc(-c4ccccc4)nc(=S)[nH]3)c(Cl)nc12,82.2%
16,Cc1ccc(CNC(=O)Cc2ccc3c(c2)CN(C2CCC(=O)NC2=O)C3=O)cc1 (configuration not stated),66.5%
17,CONC[C@]1(C)C=C2C(=O)[C@](C)(O)C3(CC3)C(C)=C2[C@H]1O,-82.6% (active)
18,CC1(C)CC[C@]2(C(=O)N3CCOCC3)CC[C@]3(C)C(=CC[C@@H]4[C@@]5(C)CC[C@H](NCO)C(C)(C)[C@@H]5CC[C@]43C)[C@H]2C1,-88.1% (active)
19,NS(=O)(=O)c1ccc(N=Nc2c(O)n(CC(=O)Nc3ccccc3Br)c3ccccc23)cc1,40%

row,Compound,growth
1,CNC(=O)c1cccc(N2CCc3c2ccc(NC(=O)Nc2ccc(N4CCN(C)CC4)c(C(F)(F)F)c2)c3F)c1,-85.6% (active)
2,O=C(NCCCCC(c1ccc(F)cc1)c1ccc(F)cc1)NCCCc1cccnc1,24%
3,CC(=O)Nc1ccc(-c2cn(-c3cccc(C(=O)Nc4ccc(Cl)c(C(F)(F)F)c4)c3)nn2)cn1,-67.6% (active)
4,CCCS(=O)(=O)c1oc(-c2ccc(F)cc2)nc1S(=O)(=O)c1ccc(F)cc1,-42.1% (active)
5,O=C(Cn1nc(-c2ccccc2)ccc1=O)NN1C(=O)c2ccccc2C1=O,105%
6,CC(=O)NCC1=C(C)C=C2C(=O)[C@](C)(O)C3(CC3)C(C)=C21,-76.6% (active)
7,CCN1CCN(Cc2ccc(C(=O)Nc3cccc(-c4cn(-c5ccc6oc(=O)ccc6c5)nn4)c3)cc2C(F)(F)F)CC1,-100% (active)
8,CCOP(=O)(OCC)O[C@H]1CCC(=O)[C@@H]2[C@H]1[C@H]1C[C@@H]3[C@@]4(C)CCCC(C)(C(=O)OC)[C@@H]4CC[C@@]23C=C1C(C)C (some centres not stated),50.3%
9,O=C1Nc2ccc(F)cc2/C1=C/c1cccc(OCc2ccccn2)c1,58.3%
10,CC1=N/C(=C\c2ccc(N(C)C)cc2)C(=O)N1CCc1ccc(S(N)(=O)=O)cc1,98.5%
11,O=C(Nc1ccc(I)cc1F)c1cc(-c2ccc(F)cc2F)ccc1O,-22% (active)
12,C/C(=N\NC(N)=S)c1ccc(Nc2nc(SC(C)C)nc(-c3ccccc3)c2C#N)cc1,52.5%
13,COc1ccc2c(c1)N=C(C(=O)O)/C2=C/c1sc(Nc2ccc(O)cc2)nc1O,71.6%
14,COc1cc(-c2nc3cc(Cl)c(Cl)cc3[nH]2)ccc1OCc1nnc(-c2ccc(Br)cc2)o1,24%
15,Cc1ccc(NC(=O)c2ccc(-n3c(=O)[nH]c4ccccc4c3=O)cc2)cc1,88.2%
16,CC(=C(c1ccc(OCCN2CCCCC2)cc1)c1ccc(OCCN2CCCCC2)cc1)c1ccccc1,47.2%
17,CCCCCc1ccc(S(=O)(=O)N(C(C)=O)c2cc(-c3csc(N(C)C(C)=O)n3)ccc2N2CCN(C)CC2)cc1,43.6%
18,COc1cc2c3c(n(CCCNC(C)C)c(=O)c2cc1OC)-c1nc2c(cc1C3=O)OCO2,16.5%
